Assay outcomes as filed in PubChem.
Tb PYK inh – qHTS of Trypanosoma Brucei Inhibitors; pyruvate kinase (Trypanosoma brucei), Q57TT1; AID 624173, 2012; Potency, µM (highest dose often 76.8 µM), inactives show at the top dose activity, negative = inhibition, hits mostly inhibitors; TbPYK enzyme, Kinase-Glo Plus ATP luminescence, 45 min; hit rate 0.12% among 410,000; further: potency means the concentration at half of the fitted maximal effect; on the % scale 0 is the no-effect control and ±100 the full control effect; nearly all actives have a fitted effect of over 50% in size
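ADP (130 uM final) triggers the TbPYK reaction after compound addition; incubation is 45 min at room temperature. Kinase-Glo Plus is then added and luminescence imaged. Normalized data are fitted to concentration-effect curves.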
Cycloheximide cs – Cycloheximide Counterscreen for Small Molecule Inhibitors of Shiga Toxin. hit rate 12% among 300,000. max response, %. cell reporter, cycloheximide protein synthesis inhibition counterscreen; in the data active means max response mostly above about 13%, no sharp cut-off; inactive means mostly below about 14%; further: read at 38.3 µM for the half of the compounds with a filed dose; 0% is about no effect
Giardia FBPA inh – qHTS Assay for Inhibitors of Fructose-1,6-bisphosphate Aldolase from Giardia Lamblia; purified Giardia FBPA; Potency, µM (top dose mostly 59.6 µM), without a hit: at the top dose activity, negative = inhibition, most hits filed as inhibitors; hit rate 0.71% among 290,000; AID 2451, 2010; further: potency means the concentration at half of the fitted maximal effect; on the % scale 0 is the no-effect control and ±100 the full control effect; nearly all actives have a fitted effect of over 55% in size
Target sequence (A8B2U2 whole entry, looked up): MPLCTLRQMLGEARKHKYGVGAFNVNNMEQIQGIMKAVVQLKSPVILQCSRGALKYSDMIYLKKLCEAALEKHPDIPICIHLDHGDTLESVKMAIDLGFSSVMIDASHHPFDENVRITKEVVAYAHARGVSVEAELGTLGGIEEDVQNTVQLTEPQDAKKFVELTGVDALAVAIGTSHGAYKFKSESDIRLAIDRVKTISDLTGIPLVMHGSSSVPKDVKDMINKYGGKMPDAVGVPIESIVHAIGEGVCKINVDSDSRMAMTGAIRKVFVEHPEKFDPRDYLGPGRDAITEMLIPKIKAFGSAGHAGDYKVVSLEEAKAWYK
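40 nM FBPA preincubated 10 min at RT with compound (up to 57.5 uM final), then substrate plus GAPDH/TPI/NAD/arsenate coupling and diaphorase/resazurin added. Fluorescence read after 20 min at RT, 525/598 nm.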
LmPK inhibitor – qHTS Assay for Inhibitors of Leishmania Mexicana Pyruvate Kinase (LmPK) | Q27686 | purified LmPK, Kinase-Glo ATP luminescence, 1 h | Potency, µM (titrated, usually from 57.5 µM), inactives show at the highest dose activity change, negative = inhibition, actives largely listed as inhibitors | hit rate 0.37% among 290,000; further: potency means the concentration at half of the fitted maximal effect; on the % scale 0 is the no-effect control and ±100 the full control effect
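0.1 nM LmPK, 0.5 mM PEP, 0.1 mM ADP; 50 mM imidazole pH 7.2, 7 mM MgCl2, 50 mM KCl; 1 h RT. Kinase-Glo luminescence readout, normalized to no-enzyme (full inhibition) and uninhibited wells.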
Shiga toxin inh – A qHTS for Small Molecule Inhibitors of Shiga Toxin | Vero cells, Shiga toxin protein synthesis inhibition reporter | inhibition, % at 38.7 µM | hit rate 9.2% among 290,000; in the data active means inhibition mostly above about 28%, no sharp cut-off; inactive means mostly below about 43%; further: 0% is about no effect
Sm TGR inh – qHTS Assay for the Inhibitors of Schistosoma Mansoni Peroxiredoxins | purified TGR, DTNB reduction, TNB absorbance 405 nm | Potency, µM (highest dose often 114 µM), for inactives: top-dose activity change, negative = inhibition, usual class: inhibitors | hit rate 3% among 360,000 | AID 485364, 2010; further: potency means the concentration at half of the fitted maximal effect; on the % scale 0 is the no-effect control and ±100 the full control effect; nearly all actives have a fitted effect of over 60% in size
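Kinetic colorimetric format: TGR-catalysed, NADPH-driven DTNB reduction monitored via TNB absorbance. Enzyme dispensed at 20 nM; compound exposure 15 min at room temperature before reaction start.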
Active calls of the source: *; ? = inconclusive; nt = not tested or not shown; [ ] = remark or other dose. This is one part of a sample in which hits are shown more often than they occur. Unless noted, the call rests on the fitted dose curve; in most records, active means well fitted curve in the direction sought with a large enough effect; inconclusive means small, poorly fitted or top-dose-only effect, or another doubt; inactive means no such curve, though single readings can be large; an effect the other way counts as inactive or inconclusive.

SMILES	Tb PYK inh	Cycloheximide cs	Giardia FBPA inh	LmPK inhibitor	Shiga toxin inh	Sm TGR inh
COc1cc(OC)cc(C(=O)NC2CCSc3ccccc32)c1 (configuration not stated)	-19%	-2	nt	2%	12	-23%
COc1ccccc1-c1nc(C#N)c(N2CC(C)CC(C)C2)o1 (configuration not stated)	3%	-3	1%	6%	-19	1.1µM*
CC(C)(C)N1C(=O)c2ccc(C(=O)Nc3ccc(C(=O)O)cc3)cc2C1=O	-1%	-4	1%	-2%	-10	-2%
Fc1ccc(-c2nnn(Cc3ccccc3Cl)n2)cc1	-1%	36*	7%	-1%	99*	1%
COc1cccc(NC(=S)NCc2ccc(F)cc2)c1	-11%	14*	6%	-2%	24	-23%
COc1ccc(NC(=O)Nc2ccc(F)c(F)c2)c(OC)c1	0%	14*	-5%	5%	-1	12%
Cc1noc(C)c1C(=O)Nc1nc(-c2ccc(F)cc2)cs1	0%	nt	nt	nt	nt	2%
Fc1cccc(-c2cc3nc4c(c(N5CCOCC5)n3n2)CCCC4)c1	-12%	52*	1%	-3%	48*	0%
CCN(CC)CCCCN1c2ccccc2Oc2ccc(Cl)cc21	nt	-11	-5%	nt	-13	nt
CCOc1ccc(S(=O)(=O)Nc2ccc(O)c(Sc3ncn[nH]3)c2)cc1	4%	-3	13%	9%	2	-21%
CCc1cccc(C)c1NS(=O)(=O)c1c(C(=O)N2CCC(C)CC2)c(C)n(C)c1C	0%	nt	nt	nt	nt	0%
Cc1nnc(NC(=O)c2ccc3c(c2)OCO3)s1	4%	39*	-8%	-9%	56*	0%
O=c1[nH]c2ccccc2cc1-c1nnn(-c2ccc(F)cc2)n1	5%	23*	2%	2%	49*	?
O=C(O)c1cccc(N/N=C/c2cccnc2)c1	-1%	40*	-12%	0%	63*	7%
N/C(CS(=O)(=O)c1ccccn1)=N\OC(=O)c1ccc(Cl)cc1	2%	26*	2%	4%	35	0%
CN(C)CCCN(C(=O)CCOc1ccccc1)c1nc2c(F)cccc2s1	?	7	2%	-2%[11.5 µM]	-8	0.4µM*
CCOC(=O)c1cnn(-c2nc(C)cc(C)n2)c1N	-1%	3	-12%	-3%	20	12%
Cc1cc(C)nc(/N=C(\N)N2CCCCC2)n1	-2%	6	3%	0%	25	45µM*
Cc1ccc(C)c(OCC(=O)Nc2cc(C)on2)c1	2%	22*	1%	-7%	46	-6%
CC(C)COC(=O)N1CCCCC1c1cc(C(=O)N2CCOCC2)no1 (configuration not stated)	-5%	nt	nt	nt	nt	nt
COc1ccccc1CNC(=O)c1csc(Cc2ccc(Cl)cc2)n1	-8%	10	1%	7%	11	16%
O=c1c2ccccc2nc(COc2ccccc2)n1/N=C/c1ccco1	3%	35*	-1%	5%	69*	40µM*
Cn1c(=O)c(=O)n(C)c2cc(N3CCCC3)c(NC(=O)c3ccccc3F)cc21	0%	nt	nt	nt	nt	3%
Cc1ccc(C(=O)Nc2ccc(NC(=O)c3ccccc3Cl)c(C)c2)cc1	-9%	nt	nt	nt	nt	nt
COc1ccc(N2C(=O)/C(=C/c3ccc(OC)c(OC)c3)C(=O)NC2=S)cc1	?	-3	?	1%	-3	10µM*
COc1ccc(OC)c(N2C(=O)c3cccnc3C2=O)c1	3%	-2	2%	0%	-12	-1%
CCc1ccc(C(=O)N/N=C(\C)c2ccncc2)s1	-16%	37*	nt	-1%	70*	2%
CCCCCn1cnc2c(sc3nc4c(cc32)CSC(C)(C)C4)c1=O	1%	61*	0%	1%	150*	2%
CCOC(=O)Cc1c(-c2cccc(Cl)c2)nc2c3ccccc3ccn12	0%	nt	nt	nt	nt	nt
